# Bioassay records: PubChem, National Center for Advancing Translational Sciences (NCATS)
# HCV inhibitor: inhibitors of hepatitis C virus infection; Potency, µM (titrated, usually from 41.8 µM), inactives show at the top dose activity change, negative = inhibition, actives largely listed as inhibitors; Huh7.5.1 HCVcc-Cre infection, luciferase reporter, 44 h; actives 3.4% (n = 340,000); active = well fitted inhibition curve with a large enough effect; inconclusive = small, poorly fitted or top-dose-only effect, or another doubt; inactive = no such curve, though single readings can be large or run the other way; note: potency is the fitted concentration of half-maximal effect; % is set by controls: 0 for no effect and ±100 for the full control effect
#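 Luciferase read-out (15 sec integration) after a 15 min room-temperature substrate step quantifies HCVcc-Cre infection. Cells, 1,000 per well, had compound added 4 h post-plating, then virus at ~0.5 moi, and were cultured 44 h.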
# Lassa entry inh: blocks Lassa virus binding to or entry into cells; Lassa virus pseudotype entry inhibition, cell reporter; Potency, µM (top dose mostly 37.9 µM), without a hit: at the highest dose activity change, negative = inhibition, hits mostly inhibitors; actives 1.2% (n = 300,000); AID 540256; calls by dose curve; tested in HEK293 cells; note: potency is the fitted concentration of half-maximal effect; % is set by controls: 0 for no effect and ±100 for the full control effect; nearly all actives have a fitted effect of over 50% in size
# FMDV inh: foot and mouth disease virus antiviral activity; FMDV antiviral cell-based qHTS; Potency, µM (titrated, usually from 57.9 µM), inactives show at the top dose activity change, negative = inhibition, usual class: inhibitors; actives 1.2% (n = 410,000); AID 1159524; calls by dose curve; tested in HEK293T cells; note: read-out not given here; potency is the fitted concentration of half-maximal effect; % is set by controls: 0 for no effect and ±100 for the full control effect; nearly all actives have a fitted effect of over 45% in size
# Cycloheximide cs: affects cycloheximide protein synthesis inhibition readout, counter-screen | cell reporter, cycloheximide protein synthesis inhibition counterscreen | max response, % | actives 12% (n = 300,000) | AID 2314; in the data active = max response mostly above about 13%, no sharp cut-off; inactive = mostly below about 14%; note: read at 38.3 µM for the half of the compounds with a filed dose; 0% is about no effect
# Marburg entry inh: inhibitors of Marburg virus binding or cell entry; Marburg virus pseudotyped entry inhibition, cell reporter; actives 1.8% (n = 300,000); Potency, µM (top dose mostly 37.8 µM), for inactives: top-dose activity change, negative = inhibition, most hits filed as inhibitors; calls by dose curve; tested in HEK293 cells; note: potency is the fitted concentration of half-maximal effect; % is set by controls: 0 for no effect and ±100 for the full control effect
# Shiga inhibitor: inhibitors of Shiga toxin in Vero cells | Vero cells, Shiga toxin protein synthesis inhibition reporter | inhibition, % at 38.7 µM | actives 9.2% (n = 290,000) | AID 2315; in the data active = inhibition mostly above about 28%, no sharp cut-off; inactive = mostly below about 43%; note: 0% is about no effect
# The depositor's hits bear a star; ? = inconclusive; . = no result shown; + = active, no number; [ ] = another dose, or the depositor's remark. Sampled rows, rich in hits. Any-hit rate of the full collection: about 13%.
SMILES,HCV inhibitor,Lassa entry inh,FMDV inh,Cycloheximide cs,Marburg entry inh,Shiga inhibitor
Cc1nc2c(-c3ccc(F)cc3)c(C)nn2c(N2CCOCC2)c1C,5%,-9%,-30%,3,?,18
NS(=O)(=O)c1ccc(CCNC(=O)c2ccc(=O)[nH]c2)cc1,18%,12%,-16%,-3,15%[46.1 µM],-8
Fc1ccccc1-c1nc(-c2ccccc2)no1,30%,?,-46%,40*,?,68*
Cc1cc2c(Nc3ccc(O)cc3)ncnc2s1,?,-3%[46.1 µM],14%,18,-2%[46.1 µM],43
O=C(CN(C(=O)CNS(=O)(=O)c1ccccc1)c1ccc2c(c1)OCCO2)NC1CCCCC1,-8%,8%,14%,24*,15%,17
CCOc1ccc2nc(NC(=O)C3=NN(c4ccccc4)C(=O)CC3)sc2c1,?,.,4%,30*,.,55
Cc1ccc(C(=O)Nc2ccc3c(c2)OCCO3)cc1,0%,2.8µM*,?,15,?,47*
CC(C)c1nnc(NC(=O)C2CCN(C(=O)c3ccco3)CC2)s1,5%,-1%[46.1 µM],4%,21*,14%[46.1 µM],40*
Cc1nc(NC(=O)c2ccco2)sc1-c1csc(Nc2ccc(Cl)cc2Cl)n1,?,.,-23%,12,.,35
CCOc1ccc2ncc(S(=O)(=O)c3ccccc3)c(N3CCN(c4ccc(OC)cc4)CC3)c2c1,?,?,-27%,-5,?,-1
Cc1ccc(C)c(NC(=O)C(OC(=O)c2ccc(CO)cc2)c2ccccc2)c1 (centres undefined),-17%,-8%,4%,.,-33%,.
Cc1ccccc1NC(=O)c1ccc(S(=O)(=O)C(F)F)cc1,7%,8%,-23%,18*,29%,-3
Cc1ccc2nc(-c3ccc(NC(=O)CNC4CC4)cc3)sc2c1,?,.,30%,42*,.,95*
O=C(NC1CCC(O)CC1)c1ccc(-c2ccc([N+](=O)[O-])cc2)o1 (centres undefined),?,.,13%,17*,.,37
COc1ccc(C(=O)N2CCC(C(=O)N3CCN(c4ccccc4)CC3)CC2)cc1,-15%,-10%,-13%,.,1%,.
COc1ccc2c(c1OC)C(=O)OC2Nc1ccccn1 (centres undefined),25%,13%,-7%,4,9%,-20
CN1C(=O)NC(=O)C(N=Nc2ccc(Cl)cc2)C1=O (centres undefined),-4%,-9%,-1%,.,?,.
CC1(C)Cc2c(ccc3ccccc23)C2=C(C(=O)N3CCCC3)C(=O)C(=O)N21,?,?,-8%,4,?,-13
O=C(Nc1ccnn1C1CCN(CCCC2CCCC2)CC1)c1ccccc1,?,.,-27%,-2,.,-5
O=C(c1cc2nc(-c3ccccc3)cc(-c3ccccc3)n2n1)N1CCN(C(=O)c2ccco2)CC1,14µM*,?,-3%,9,?,-8
COc1ccccc1NC(=O)CSc1nc(C)c2c(c1C#N)CCCC2,-20%,1%,-9%,-1,-2%,-6
CC(=O)c1ccc(NC(=O)Nc2ncn(Cc3cccc(C)c3)n2)cc1,-7%,0.65µM*,-7%,-3,8%,22
CCC(C)c1ccc(-c2cc(C(=O)OCC(=O)Nc3cc(C)on3)c3ccccc3n2)cc1 (centres undefined),28%,1.6µM*,6%,12,?,24
Nc1cc(Nc2ccc(Br)cc2)nc(N)n1,0%,13%[46.1 µM],18%,40*,-29%[46.1 µM],70*
COc1ccc(-c2cc3nnc(-c4ccccc4)nc3s2)cc1,5%,-28%,-30%,50*,?,+
SMILES,HCV inhibitor,Lassa entry inh,FMDV inh,Cycloheximide cs,Marburg entry inh,Shiga inhibitor
C=C(C)[C@@H]1CC=C(CN2CCN(Cc3ccccc3)CC2)CC1,-12%,?,-2%,-5,10µM*,-8
COc1ccc(OCCC(=O)NC2=NCCS2)cc1,4%,1%,56%,27*,27%,62
Cc1ccc(N2CC(NC(=O)Cc3ccc(F)cc3)CC2=O)cc1C (centres undefined),.,10%[46.1 µM],-5%,.,.,.
COc1ccc(/C=C/C(=O)c2ccc(NC3=NCCCS3)cc2)cc1OC,?,-2%,16µM*,-1,?,-13
COc1ccccc1-c1cc(C(=O)NCc2ccco2)no1,?,0%,45%,37*,-2%,30
CCN(CC)CCN(C(=O)c1cc2c(ccc3ccccc32)oc1=O)c1nc2cc3c(cc2s1)OCCO3,-23%,11%[46.1 µM],-2%,21*,?,11
CNC(=O)CSc1nc2cc(S(=O)(=O)Nc3ccccc3OC)ccc2o1,15%,7%[46.1 µM],4%,-4,13%[46.1 µM],-9
N#Cc1c(NCCCO)nc(NCc2ccccc2)c2c1CCN(Cc1ccccc1)C2,11µM*,?,-10%,-6,?,-10
O=C(CCl)Nc1sccc1C(=O)c1ccccc1,2%,9%,20µM*,.,9%[46.1 µM],.
Cc1cc(Cl)cc(Cl)c1OCCCCN(C)C,?,-15%,-26%,47*,?,-17
CNC(=O)CC1C(=O)N(C)C(=S)N1NC(=O)c1ccc(Cl)cc1 (centres undefined),2%,18%,-20%,-3,9%[46.1 µM],11
COc1ccc(-n2c(SCC(=O)O)nc3sc4c(c3c2=O)CCCC4)cc1,5%,-14%[46.1 µM],-10%,-3,14%[46.1 µM],3
CCOC(=O)CNC(=O)N1CCc2ccc(NC(=O)c3ccccc3OC)cc2C1,-2%,0%[46.1 µM],3%,-2,?,-6
Cc1nn(-c2ccccc2)c(C)c1/C=N/NC(=O)c1ccccc1NS(=O)(=O)c1cccs1,3%,6%,-17%,5,5%,10
O=C(Nc1cccc(C(=O)Nc2ccccc2F)c1)c1ccccc1,-28%,-10%[46.1 µM],-5%,-4,-3%[46.1 µM],2
CCOc1ccc(N2Cc3ncccc3C2=O)cc1,1%,?,20%,47*,?,137*
Cc1ccc(/C=N/NC(=O)Cc2cccn2C)cc1,15%,12%,70%,26*,25%,46*
O=C(O)c1cnn(-c2nc(-c3ccc(Br)cc3)cs2)c1C(F)(F)F,18%,.,32%,45*,.,53*
CN(Cc1nc2ccccc2[nH]1)Cc1nc(CC2CC2)no1,5%,.,15%,16*,.,31
C=CCSc1nnc2c(n1)OC=Nc1ccc(Br)cc1-2,24%,3%,13%,7,-13%,9
Clc1ccc(-n2ncc3c(NCCCn4ccnc4)ncnc32)cc1,11µM*,?,31%,21*,?,35*
CCOc1ccc(NC(=O)COC(=O)c2ccc3c(c2)C(=O)N(CCc2ccccc2)C3=O)cc1,7%,2%,31%,19*,6%,66*
CC(=O)c1sc(NC(=O)c2ccccc2F)nc1C,?,.,13%,28*,.,43*
COc1cccc(Oc2nc(N)ncc2[N+](=O)[O-])c1,3%,18%,-20%,15,-7%[46.1 µM],-6
CCOC(=O)C1CCCN(c2ncnc3c2cnn3-c2ccc(OC)cc2)C1 (centres undefined),-6%,-8%,-18%,35*,-3%,70*
Cc1ccc(NC(=O)CN2C(=O)S/C(=C\c3cc(C)n(-c4ccc(C(=O)O)cc4)c3C)C2=O)cc1,0%,0%[46.1 µM],0%,5,-10%[46.1 µM],11
